The structures appear in SMILES notation. Records with an inconclusive call do not appear. Values without a mark were called inactive. Active and inactive are the calls of the source. The call rests on the fitted dose curve; in most records, active means well fitted cell-killing curve with a large enough effect; inconclusive means small, poorly fitted or top-dose-only effect, or effect the other way; inactive means flat fitted curve, though single readings scatter.

The values that follow come from PubChem BioAssay (NCATS).
On the % scale 0 is the no-effect control and ±100 the full control effect; potency means the concentration at half of the fitted maximal effect.

One assay relates to PA-1. The assay can be described thus: Primary qHTS to identify gynecologic anti-cancer compounds using libraries of approved drugs and bioactive compounds (AID 1345084). Further: nearly all actives have a fitted effect of over 55% in size. The following applies: Gynecologic cancer cell panel viability, ATPlite luminescence, 48 h; series mostly up to 57.5 µM; activity change, negative = cytotoxicity: at the top concentration. In a few lines: (§1)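 Cells, 1,000 per well, were allowed to settle for 16 h at 37 C before compound addition. Five concentrations were tested for 48 h, and viability was read by ATPlite luminescence after 15 min at room temperature.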
(Quantitative high-throughput screening tests each substance at several concentrations.)
`N#CCNC(=O)c1ccc(-c2ccnc(Nc3ccc(N4CCOCC4)cc3)n2)cc1`: the Potency is 14.1 µM (active).

In the case of `O=C(Nc1cc(C(F)(F)F)cc(C(F)(F)F)c1)c1cc(Cl)ccc1O`, the Potency was 1.58 µM (active). In the case of `Cn1cc(-c2ccncc2)c(-c2ccc(OCc3ccc4ccccc4n3)cc2)n1`, the “activity change, negative = cytotoxicity” value was -28.5%.

Take `COC(=O)Nc1ccc(-c2nc(N3CCOCC3)c3cnn(C4CCN(Cc5cccnc5)CC4)c3n2)cc1`: the Potency is 15.8 µM (active). With `Cc1cc(Nc2cc(CN3CCOCC3)c3nc(C)c(Cc4ccc(Cl)cc4F)n3n2)n[nH]1`, the “activity change, negative = cytotoxicity” value was -24.9%.

In the case of `Cc1cc(Nc2nc(N[C@@H](C)c3ccc(F)cc3)c(C#N)cc2F)n[nH]1`, the Potency is 7.08 µM (active). For `COC(=O)Nc1nc2ccc(C(=O)c3ccc(F)cc3)cc2[nH]1`, the Potency was 2 µM (active). On the same count and under the same terms, next, `O=C(Cc1ccc(-c2ccc(OCCN3CCOCC3)cc2)cn1)NCc1ccccc1`: 1.26 µM (active).

Another assay deals with SKOV3. The assay is described as above. Conditions: Gynecologic cancer cell panel viability, ATPlite luminescence, 48 h; series mostly up to 57.5 µM; activity change, negative = cytotoxicity: at the top concentration. Summed up:
as §1
A general note: In ATP-based viability assays light output follows the ATP content of the culture.
Turning to `C=CC(=O)Nc1cc2c(Nc3ccc(F)c(Cl)c3)ncnc2cc1OCCCN1CCOCC1`, the Potency was 3.16 µM (active). In the case of `COC(=O)c1ccc2c(C(=Nc3ccc(N(C)C(=O)CN4CCN(C)CC4)cc3)c3ccccc3)c(O)[nH]c2c1`, the “activity change, negative = cytotoxicity” value was -6.13%. Consider `Cc1ccc(C(=O)Nc2ccc(CN3CCN(C)CC3)c(C(F)(F)F)c2)cc1C#Cc1cnc2cccnn12`, for which the Potency was 10 µM (active). As for `CCNC(=O)Nc1ccc2ncc(Nc3ccc(C)cc3)nc2n1`, the “activity change, negative = cytotoxicity” value is 11.6%.

Consider `COc1cc2c(Oc3ccc(-c4cnc(Nc5ccc(F)cc5)n(C)c4=O)cc3F)ccnc2cc1OCCCN1CCOCC1`, for which the “activity change, negative = cytotoxicity” value was -2.73%.

Consider `CC1(O)CC(c2nc(-c3ccc4ccc(-c5ccccc5)nc4c3)c3c(N)nccn23)C1` (stereo not given), for which the “activity change, negative = cytotoxicity” value was -2.3%.

For `Nc1nc(Nc2ccc(S(N)(=O)=O)cc2)nn1C(=O)c1c(F)cccc1F`, the “activity change, negative = cytotoxicity” value is -28.4%.

As for `Fc1cc(-c2cccc3ncc(-c4cnn(C5CCNCC5)c4)nc23)cc(F)c1CN1CCOCC1`, the Potency is 12.6 µM (active). For the compound `O=C(Nc1nc2cccc(-c3ccc(CN4CCS(=O)(=O)CC4)cc3)n2n1)C1CC1`, the “activity change, negative = cytotoxicity” value was -27.1%. As for `O=C(c1ccc(Nc2nccc(-c3cc4ccccc4s3)n2)cc1)N1CCC(N2CCCC2)CC1`, the Potency was 25.1 µM (active). With `CC(=O)c1c(C)c2cnc(Nc3ccc(N4CCNCC4)cn3)nc2n(C2CCCC2)c1=O`, the activity change, negative = cytotoxicity is 4.84% [at 6.55 µM]. Take `OCc1ccc(-c2ccc(-c3ccc(CO)s3)o2)s1`: the Potency was 12.6 µM (active). `Cc1nc(N)ncc1-c1nc(N2CCOCC2)c2sc(C(C)(C)O)cc2n1`: the Potency is 2.82 µM (active). `CC(=O)Nc1nc(C)c(-c2ccc(Cl)c(S(=O)(=O)NCCO)c2)s1`: the Potency is 11.2 µM (active). Consider `O=C(Nc1cc(C(F)(F)F)cc(C(F)(F)F)c1)c1cc(Cl)ccc1O`, for which the Potency is 3.55 µM (active).

As to `CS(=O)(=O)N1CCN(Cc2cc3nc(-c4cccc5[nH]ncc45)nc(N4CCOCC4)c3s2)CC1`, the Potency was 2.51 µM (active). For `COC(=O)Nc1ccc(-c2nc(N3CCOCC3)c3cnn(C4CCN(Cc5cccnc5)CC4)c3n2)cc1`, the Potency is 2 µM (active).
